Laboratory results: PubChem BioAssay AID489025 (Southern Research Specialized Biocontainment Screening …, 2010)
The whole screen tested about 2,300 compounds, of which about 790 (34%) were called active. The rule behind the calls is not given here. This is one part of the list. Entries with a potency or affinity are not part of this list.

Test: THP-1 cell cytotoxicity, dose response, cytotoxicity control for non-replicating M. tuberculosis project (AID 489025)
Details: THP-1 cell viability; series mostly up to 40 µM

Compound | outcome
COc1ccccc1C1=Nn2c(nnc2C2CCCCC2)SC1 | inactive
O=C(Nc1ccc(Cl)cn1)C1COc2ccccc2O1 (stereo not given) | inactive
O=c1oc(-c2cccs2)nc2c1cnn2-c1ccccc1 | inactive
Cc1ccccc1Cn1cc(NC(=O)c2noc(C(C)C)c2[N+](=O)[O-])cn1 | inactive
COc1ccc(CN=C(C#N)C2=C(O)c3ccccc3C2=O)cc1 | inactive
CC(C)CN1C(=O)CC(Sc2ccccc2C(=O)O)C1=O (stereo not given) | inactive
CC(=O)c1c(C)n(C)c2ccc(OC(=O)c3ccco3)cc12 | inactive
Cc1ccc(NC(=O)CCSc2nnc(Cc3ccccc3)o2)cc1 | inactive
O=C(NCc1ccccc1CN1CCCC1)c1cc2ccccc2o1 | inactive
Oc1ccc(Cl)cc1CNCc1ccc(F)cc1 | inactive
Brc1ccc(-c2ccc(CNCc3ccccn3)o2)cc1 | inactive
O=c1cc(C(F)(F)F)[nH]c2c(C(F)(F)F)cccc12 | inactive
CN(C)CCN1C(=O)c2oc3ccccc3c(=O)c2C1c1cccc(Br)c1 (stereo not given) | inactive
O=C(c1cc2ccccc2o1)N1CCN(Cc2ccccc2)CC1 | inactive
O=C1CCC(=O)N1CNc1ccc(Oc2ccccc2)cc1 | inactive
O=C(Nc1sc2c(c1C(=O)O)CCCC2)c1ccc(F)cc1 | inactive
O=C(c1ccc([N+](=O)[O-])o1)N1CCc2ccccc2C1 | inactive
COC(=O)CCC(=O)Nc1sc(Cc2ccccc2)c(C)c1C(N)=O | inactive
O=C(CCSc1nnc(-c2ccncc2)o1)Nc1ccc(Cl)cc1 | inactive
CC1(C)CC(=O)c2cc(C(=O)NNc3ccccc3)c(=O)n(-c3ccccc3)c2C1 | inactive
Cc1c(Cl)cccc1-c1ccc(CNCc2ccccn2)o1 | inactive
CC(C)(C)CC(=O)NC(=S)NCc1ccco1 | inactive
O=C(c1cc(F)ccc1F)C1CCCN(Cc2ccc3nonc3c2)C1 (stereo not given) | inactive
COCc1[nH]nc2c1C(c1sccc1C)C(C#N)=C(N)O2 (stereo not given) | inactive

Compound | outcome
CCOC(=O)N1CCC(N2CCCC(C(=O)c3ccc4cc(OC)ccc4c3)C2)CC1 (stereo not given) | inactive
CCOC(=O)CNCCC(=O)c1ccc(Br)cc1 | inactive
O=C(Nc1nccs1)c1ccc2ccccc2c1 | inactive
O=C(NCc1cccs1)c1ccc([N+](=O)[O-])cc1 | inactive
CCOC(=O)c1cc(-c2csc(COc3ccc(Cl)cc3)n2)on1 | inactive
CC(C)CCC1=NN(C(=O)c2ccco2)C(O)(C(F)(F)F)C1 (stereo not given) | inactive
O=C(NC(=S)NCCc1ccccc1)c1ccccc1 | inactive
Cc1cc(C(=O)NNc2ccc(Cl)cc2)no1 | inactive
O=C(OCc1ccccn1)c1ccc(COc2ccccc2Cl)o1 | inactive
Cc1n[nH]c(C)c1CCNC(=O)C1CCC(=O)N(Cc2ccccc2F)C1 (stereo not given) | inactive
O=C(Nc1nc2ccccc2n1CCN1CCCC1)C1CCCCC1 | inactive
C=CCn1c(NC(=O)c2ccccc2)nc2ccccc21 | inactive
Cn1c(CNc2ccccc2O)nc2ccccc21 | inactive
O=C(Nc1ccc(Cl)cc1)C1CCCC1 | inactive
CCCCSc1nnc(-c2cc(Br)ccc2N)c(=O)[nH]1 | inactive
O=C(c1ccc(Br)o1)N1CCC(Cc2ccccc2)CC1 | inactive
CN1c2ccsc2/C(=N/Nc2ccccc2)CS1(=O)=O | inactive
COC(=O)c1ccc(N2CCN(CCNC(=O)Nc3ccc(OC)cc3)CC2)cc1 | inactive
O=C1Nc2cc(C(=O)NCCCN3CCOCC3)ccc2S/C1=C/c1cccc(Cl)c1 | inactive
CCc1ccc(N2CCN(CCNC(=O)Nc3ccc(OC)cc3)CC2)cc1 | inactive
O=C1CC(N2CCSCC2)C(=O)N1CCc1ccccc1 (stereo not given) | inactive
CCOC(=O)C(=O)Cc1nc2ccccc2s1 | inactive
Cc1ccc(-c2nnc(COC(=O)c3cccs3)o2)cc1 | inactive
O=C(O)CCCCCN1C(=O)/C(=C\c2ccncc2)SC1=S | inactive

Compound | outcome
O=C(COC(=O)CCN1C(=O)/C(=C\C=C\c2ccccc2)SC1=S)Nc1cc(F)ccc1F | inactive
O=C(NCCN1C(=O)S/C(=C\c2ccccc2F)C1=O)C1CCN(S(=O)(=O)c2cccs2)CC1 | inactive
O=C(COc1ccc2ccccc2c1)N1CCCC1 | inactive
CCOC(=O)Cn1cc(C#N)c2ccccc21 | inactive
CC1CCC/C(=C\Nc2ccc(C(=O)O)c(O)c2)C1=O (stereo not given) | inactive
Cc1cccnc1NC(=O)C1COc2ccccc2O1 (stereo not given) | inactive
N=c1oc2ccccc2cc1C(=O)Nc1ccccc1 | inactive
Cc1cc(Cl)ccc1N(CC(=O)NCc1ccccc1)S(C)(=O)=O | inactive
CC(=O)c1ccc(NC(=O)c2cc(CC(C)C)on2)cc1 | inactive
CN(CCS(=O)(=O)c1ccc(Cl)cc1)Cc1cccnc1 | inactive
O=C(COc1ccc(Br)cc1)N/N=C1/SCC(=O)N1Cc1ccccc1 | inactive
O=C(Nc1nnc(COc2ccc(Cl)cc2)s1)c1ccco1 | inactive
O=C(NC(=S)N1CCN(C/C=C/c2ccccc2)CC1)c1ccco1 | inactive
COC(=O)C(C)Oc1ccc2cc(-c3ccccc3)c(=O)oc2c1 (stereo not given) | inactive
COc1ccc(NC(=O)C(=O)NNC(=O)C(C)Oc2ccc(Cl)cc2Cl)cc1 (stereo not given) | inactive
C=CCN(CC=C)C(=O)Cc1ccc(F)cc1 | inactive
C=C(C)C1Cc2c(C)nn(-c3nc(C)cc(C)n3)c2C1 (stereo not given) | inactive
CCOC(=O)Cn1c(-c2ccccc2)ccc(C#N)c1=O | inactive
O=C1c2cccc3cc([N+](=O)[O-])cc(c23)C(=O)N1c1ccccc1O | inactive
CC(=O)Nc1ccc(OC(=O)c2ccc(Br)c([N+](=O)[O-])c2)cc1 | inactive
O=c1cc(-c2ccccc2Cl)oc2ccc([N+](=O)[O-])c(O)c12 | inactive
NCCNc1ccc([N+](=O)[O-])c2cccnc12 | inactive
O=[N+]([O-])c1cnc(Nc2ccc(Cl)cn2)c([N+](=O)[O-])c1 | inactive
Cc1ccc(OC(=O)c2sc3ncn(C)c(=O)c3c2C)cc1 | inactive

Compound | outcome
CC(C)CN1C(=O)/C(=C(/C#N)C(=O)NC2CCCCC2)c2ccccc21 | inactive
Cc1ccc(NC(=O)CO/N=C/c2ccccc2C)c(C)c1 | inactive
COc1cc2[nH]c(Cl)c([N+](=O)[O-])c2cc1OC | inactive
CCOC(=O)c1csc(COc2ccc(OC)cc2)n1 | inactive
O=C(NCc1nnc(SC/C=C/c2ccccc2)o1)c1ccco1 | inactive
O=C(CCNc1cccc(Cl)c1)c1ccco1 | inactive
COC(=O)CCc1nc2c(C#N)c(-c3ccc(Cl)cc3)ccn2n1 | inactive
O=C(CC1CCCC1)OCn1nnc2ccccc2c1=O | inactive
CCCCCCCCCCn1cc(C(C)=O)c(=O)[nH]c1=O | inactive
O=C(N/N=C/c1ccccn1)c1cc([N+](=O)[O-])cc([N+](=O)[O-])c1 | inactive
O=C(O/N=C/c1ccc2c(c1)OCO2)c1ccc([N+](=O)[O-])cc1 | inactive
CCOC(=O)COc1ccc2c(=O)c(-c3ccccc3)coc2c1 | inactive
COc1ccc2c([N+](=O)[O-])c(N3CCCC3)[nH]c2c1 | inactive
CC(C)(C)NCc1cc(Br)ccc1OC1CCCC1 | inactive
CC(C)(C)c1cc(CN2CCN(CCO)CC2)cc(C(C)(C)C)c1O | inactive
CN(C)CCC(=O)N1c2ccccc2Sc2ccc(C(F)(F)F)cc21 | inactive
O=C(NCC1CCCCC1)c1ccco1 | inactive
Brc1c(-c2ccc3c(c2)OCO3)nc2ncccn12 | inactive
CCn1cc(C(=O)O)c(=O)c2cc(F)c(N3CCN(C(=S)NC(=O)c4ccccc4)CC3)cc21 | inactive
CCCNC(=O)NC(=O)COc1ccc2oc3ccccc3c2c1 | inactive
CC(C)(C)c1ccc(S(=O)(=O)NNC(=O)c2cc3ccccc3[nH]2)cc1 | inactive
O=C(COc1ccc2ccccc2c1)Nc1nccs1 | inactive
CCOC(=O)c1csc(NC(=O)COc2ccc(Cl)cc2Cl)n1 | inactive
O=C(COC(=O)c1ccccc1)NCc1cccs1 | inactive

Compound | outcome
CC(C)Cc1nnc(NC(=O)CCS(=O)(=O)c2ccc(Cl)cc2)s1 | inactive
COCCSc1nnc(NC(=O)CCS(=O)(=O)Cc2ccccc2)s1 | inactive
COc1ccc(C(=O)CCS(=O)(=O)c2ccc(C)cc2)cc1OC | inactive
CCOC(=O)c1ccc(-n2c(CCC(=O)O)ccc2-c2cccs2)cc1 | inactive
Cc1ccc(OC(=O)c2ccc(Br)o2)cc1 | inactive
CC(=O)NCCOC(=O)Nc1sc(=S)n(C)c1C | inactive
O=C(CCNc1cccc(Cl)c1)c1cccs1 | inactive
NC(=S)n1[nH]c(-c2ccc([N+](=O)[O-])cc2)c(N=Nc2ccc(O)cc2)c1=O | inactive
Cc1ccc(/C=N/NC(=O)c2ccncc2)o1 | inactive
Cc1ccccc1-n1c(C)cc(/C=N/NC(=O)c2ccncc2)c1C | inactive
Cc1cc(OCCCn2ccnc2)ccc1C(C)C | inactive
Cc1cc(OCc2cc(C(=O)N(C)CCc3cnn(C)c3)no2)cc(C)c1Cl | inactive
c1ccc(-c2ccccc2OCCCCn2ccnc2)cc1 | inactive
c1ccc2cc(OCCCn3ccnc3)ccc2c1 | inactive
Cc1ccc(OCCCCn2ccnc2)c([N+](=O)[O-])c1 | inactive
COc1ccc(-c2noc(-c3cc4ccccc4oc3=O)n2)cc1 | inactive
CCCOc1ccc(N2CC(C(=O)Nc3ccccn3)CC2=O)cc1 (stereo not given) | inactive
O=S(=O)(Nc1nccs1)c1ccc(NCc2cc(Br)cc(Br)c2O)cc1 | inactive
COCC(=O)Nc1ccccc1NC(C)=O | inactive
S=C(Nc1ccc2c(c1)OCO2)Nc1ccc2c(c1)OCO2 | inactive
O=C1CC(Sc2ncccn2)C(=O)N1c1ccccc1C(F)(F)F (stereo not given) | inactive
CCOc1c(OC(C)=O)ccc(/C=C2\N=C(SCC)SC2=O)c1[N+](=O)[O-] | inactive
Cc1c(C(=O)N(C)C)sc2nc(-c3ccccn3)[nH]c(=O)c12 | inactive
CCCCOC(=O)c1ccc(NC(=O)C2CCCO2)cc1 (stereo not given) | inactive
